For orientation: Inhibition means the drop in the measured response relative to a control, in per cent. The low end stands for a response near the control, the high end for a response far below the control.

50 molecules from ChEMBL document CHEMBL1157539, “Thousands of chemical starting points for antimalarial lead identification” (Nature, 2010) can be followed below.

What all share (format): functional
Assay [1] concerns Plasmodium falciparum. Put plainly: GSK_TCMDC: Inhibition of Plasmodium falciparum 3D7 in whole red blood cells, using parasite LDH activity as an index of growth. Test compounds present at 2uM.
Assay [2] relates to Plasmodium falciparum. The assay is described as follows: GSK_TCMDC: Inhibition of Plasmodium falciparum Dd2 in whole red blood cells, using parasite LDH activity as an index of growth. Test compounds present at 2uM.
The test system of assay [3] is HepG2. Put plainly: GSK_TCMDC: Percent inhibition of human HepG2 cell line. Test compounds present at 10uM.

In the case of `O=C(Nc1ccc(OC2CCN(Cc3ccc(F)cc3)CC2)c(Cl)c1)c1ccccc1.O=C(O)C(F)(F)F`, the results for the Inhibition in assay [1], in assay [2] and in assay [3] were 90%, 89% and 16%, respectively.
Taken in the same sequence, the figures for `COc1ccc(CNCc2ccc(-c3cccc(-c4nc5cc(F)ccc5[nH]4)c3)cc2)cc1.O=C(O)C(F)(F)F` were 100%, 94% and 33%.
As for `O=C(O)C(F)(F)F.O=S(=O)(NCCN1CCCC1)c1cccc(-c2ccc(CNC3Cc4ccccc4C3)cc2)c1`, the Inhibition is 99% in assay [1], 74% in assay [2] and 79% in assay [3].
For the molecule `Nc1nc2c(c(=O)[nH]1)CN(S(=O)(=O)c1ccc(C(=O)N[C@@H](CCC(=O)O)C(=O)O)cc1)CC2`, the Inhibition in assay [1] amounted to 95%; in assay [2] it was 96%; in assay [3], 49%.
In the case of `NC12CC3CC(CC(C3)C1)C2` [AMANTADINE], the Inhibition is 98% in assay [1], 0% in assay [2] and 31% in assay [3].
On the same counts, the results for `COc1ccccc1CCNc1nc(C)cc(N[C@@H](CC(C)C)C(=O)NCc2cccs2)n1.O=C(O)C(F)(F)F` are 96%, 31% and 20%.
With `Cc1nc2c(c(O)c1Cl)-c1ccc(Oc3cccc(C(F)(F)F)c3)cc1C2=O`, the Inhibition was determined as 98% in assay [1], 97% in assay [2] and 25% in assay [3].
In the case of `COc1ccc2ccccc2c1C=NN=c1cc(C)[nH]c2c(C)cccc12`, the values for the Inhibition in assay [1], in assay [2] and in assay [3] were 100%, 94% and 0%, respectively.
On the same counts, the results for `Clc1ccc2c(NCc3ccccc3)ccnc2c1` are 100%, 100% and 40%.
Consider `CN(C(=O)c1snnc1-c1ccccc1)C1CCN(CCCCCNC(=O)/C=C/c2ccc(Cl)c(Cl)c2)CC1`, for which the Inhibition in assay [1] was determined as 96%; in assay [2], 58%; in assay [3], 44%.
Consider `Cc1nc(NC(=N)N)nc2cc3c(cc12)CCC3.Cl`, for which the Inhibition was found to be 90% in assay [1], 58% in assay [2] and 17% in assay [3].
On the same counts, the results for `CCc1nnc2sc(-c3cccc(NC(=O)c4ccc(OC)c(Cl)c4)c3)nn12` are 92%, 55% and 3%.
As to `O=C(NCc1ccccc1)Nc1ccc(-c2cccc(-c3nc4cc(C(F)(F)F)ccc4[nH]3)c2)cc1`, the Inhibition is recorded as 97% in assay [1], 23% in assay [2] and 56% in assay [3].
For the molecule `COc1ccc(CON2C(=N)N=C(N)NC2(C)C)cc1OC.Cl`, the Inhibition in assay [1] was found to be 96%; in assay [2], 97%; in assay [3], 68%.
Regarding `Cc1cn(CC(=O)Nc2cccc(-c3cccc(-c4nc5cccc(C)c5[nH]4)c3)c2)c(=O)[nH]c1=O`, the Inhibition in assay [1] turned out to be 100%; in assay [2], 100%; in assay [3], 2%.
On to `Cc1cccc2nc(-c3cccc(-c4ccc(NC(=O)Nc5ccsc5)cc4)c3)[nH]c12`, for which the Inhibition in assay [1] is on record as 100%; in assay [2], 99%; in assay [3] it was 27%.
As to `Cc1[nH]cc(Br)c(=O)c1-c1ccc(Oc2ccccc2)cc1`, the Inhibition in assay [1] stood at 97%; in assay [2], 96%; in assay [3], 0%.
Turning to `Cc1cc(NC(=O)NCCN2CCC(NC(=O)c3ccc(C(F)(F)F)cc3)CC2)c2ccccc2n1.O=C(O)C(F)(F)F`, the Inhibition in assay [1] worked out at 98%; in assay [2] it was 75%; in assay [3], 3%.
Take `O=C(Nc1ccc(Oc2ccc(OC(F)(F)F)cc2)cc1)c1ccco1`: the Inhibition in assay [1] was 90%; in assay [2], 71%; in assay [3], 5%.
`COc1ccc(C(=O)Nc2ccc3nc(N4CCCCC4)cc(C)c3c2)cc1[N+](=O)[O-]`: the results for the Inhibition in assay [1], in assay [2] and in assay [3] were 96%, 7% and 17%, respectively.
Turning to `COc1cc2nc(N(C)C)nc(Nc3ccc(OCc4ccccc4)cc3)c2cc1OC`, the values for the Inhibition in assay [1], in assay [2] and in assay [3] were 100%, 100% and 91%, respectively.
For the molecule `Oc1ccc(Br)cc1-c1nc2ccc(Cl)cc2nc1-c1cc(Br)ccc1O`, the Inhibition was 100% in assay [1], 64% in assay [2] and 0% in assay [3].
Regarding `COc1ccc2ncc(C#N)c(CCN3CCC(NCc4ccc5c(n4)NC(=O)CS5)CC3)c2n1.Cl`, the Inhibition in assay [1] was determined as 89%; in assay [2] it was 17%; in assay [3] it was 9%.
`O=C(c1ccc(-c2ccc(-c3nc4cc(C(F)(F)F)ccc4[nH]3)s2)cc1)N1CCN(CCc2ccccc2)CC1`: the figures for the Inhibition in assay [1], in assay [2] and in assay [3] were 98%, 60% and 23%, respectively.
As for `CC(C)Oc1cc2c(cc1NS(=O)(=O)c1ccc(-c3ccc(Cl)s3)cc1F)CCN(C)CC2.Cl`, the figures for the Inhibition in assay [1], in assay [2] and in assay [3] were 99%, 1% and 23%, respectively.
Consider `COc1ccc(CNCc2ccc(-c3cccc(-c4nc5cccc(C)c5[nH]4)c3)cc2)cc1.O=C(O)C(F)(F)F`, for which the Inhibition in assay [1] was 100%; in assay [2] it was 100%; in assay [3], 69%.
Turning to `CCc1sc(N2CCC(C)CC2)nc1C(=O)Nc1ccc(F)cc1C(F)(F)F`, the figures for the Inhibition in assay [1], in assay [2] and in assay [3] were 94%, 65% and 1%, respectively.
Take `Cc1cccc2nc(-c3cccc(-c4cccc(CNCC5CCCO5)c4)c3)[nH]c12.O=C(O)C(F)(F)F` (stereo not given): the Inhibition in assay [1] worked out at 100%; in assay [2], 99%; in assay [3] it was 26%.
For the molecule `Cc1cc(NCCC(=O)NCCOc2ccccc2)nc(NCCc2ccccc2)n1.O=C(O)C(F)(F)F`, the Inhibition in assay [1] was determined as 99%; in assay [2], 9%; in assay [3], 0%.
Taken in the same sequence, the figures for `C[C@@H](COc1ccccc1)NCC(O)c1ccc([N+](=O)[O-])c(OCc2ccccc2)c1` (stereo not given in full) were 93%, 64% and 5%.
Take `O=C(Nc1cccc(CN2CCCN(Cc3cccc(O)c3)CC2)c1)c1ccc2ccccc2c1.O=C(O)C(F)(F)F`: the values for the Inhibition in assay [1], in assay [2] and in assay [3] were 97%, 42% and 21%, respectively.
As to `O=C(Nc1ccc(Cl)cc1)c1cccc(CN2CCCN(Cc3cccc(O)c3)CC2)c1.O=C(O)C(F)(F)F`, the Inhibition is given as 98% in assay [1], 43% in assay [2] and 14% in assay [3].
As to `Cc1cc(-c2cccc3c(C(=O)N4CCc5cc6nccc(N7CCN8CCC[C@H]8C7)c6cc54)cccc23)cc(C)n1.Cl`, the Inhibition in assay [1] worked out at 97%; in assay [2] it was 76%; in assay [3], 13%.
Turning to `Clc1cccc(C23N/C(=N\c4nc5ccccc5[nH]4)NC2(c2ccccc2)N/C(=N\c2nc4ccccc4[nH]2)N3)c1` (stereo not given), the Inhibition in assay [1] is recorded as 85%; in assay [2], 88%; in assay [3], 0%.
For the molecule `CC(Cc1ccc(OCCN2CCN(c3cccc(Cl)c3)CC2)cc1)NCC(O)c1cccc(C(F)(F)F)c1.Cl` (stereo not given), the Inhibition in assay [1] is 99%; in assay [2], 98%; in assay [3], 100%.
`CCN1CCN(CCCNc2c3ccc(Cl)cc3nc3ccc(O)cc23)CC1`: the Inhibition in assay [1] is on record as 100%; in assay [2], 1%; in assay [3], 32%.
As to `Cc1cc(CN2CC[C@H](NC(=O)c3ccc(Cl)c(Cl)c3)C2)ccc1OC1CCN(Cc2ccccc2)CC1.O=C(O)C(F)(F)F`, the results for the Inhibition in assay [1], in assay [2] and in assay [3] were 98%, 29% and 59%, respectively.
On the same counts, the results for `CCCCCN1CCCC1CNS(=O)(=O)c1cccc(C(=O)Nc2cccc(C#N)c2)c1.O=C(O)C(F)(F)F` (stereo not given) are 90%, 7% and 19%.
Turning to `COc1cc2nc(N3CCC(CNC(=O)c4cccc5cccnc45)CC3)nc(N)c2cc1OC`, the Inhibition worked out at 99% in assay [1], 33% in assay [2] and 34% in assay [3].
On to `O=C(Nc1cc(F)c(F)c(-c2cccnc2)c1)N1CCc2cc(Cl)c(Cl)cc21`, for which the Inhibition is given as 94% in assay [1], 9% in assay [2] and 0% in assay [3].
On the same counts, the results for `COc1cc(OC)c(OC)cc1CN1CCC2(CC1)CN(Cc1ccc(Cl)c(Cl)c1)C(=O)O2` are 90%, 94% and 8%.
In the case of `Cc1ccc(CN2CCCN(Cc3cccc(NC(=O)c4ccc(Cl)c(Cl)c4)c3)CC2)cc1.O=C(O)C(F)(F)F`, the Inhibition in assay [1] was determined as 96%; in assay [2], 18%; in assay [3] it was 32%.
With `N#Cc1ccc(-c2ccc(C(=O)NCCCCN3CCC(c4cn(CCCO)c5ccccc45)CC3)cc2)cc1`, the Inhibition in assay [1] was 98%; in assay [2], 56%; in assay [3], 31%.
On the same counts, the results for `COc1c(C2CCN(CCCCNC(=O)c3oc(-c4ccc(Cl)cc4)cc3CO)CC2)ccc2c1CCCC2` are 100%, 95% and 80%.
As to `Cc1cc(-c2ccc(Cl)cc2)c2c(N)c(C(=O)Nc3ccc(F)cc3)sc2n1`, the Inhibition in assay [1] is recorded as 97%; in assay [2], 87%; in assay [3], 12%.
`Cc1[nH]c(CNCCCNc2cc(=O)c3ccccc3[nH]2)c(Br)c1Br`: the Inhibition in assay [1] was 91%; in assay [2] it was 47%; in assay [3], 0%.
For the molecule `S=C(NCCCCCN1CCC(c2c[nH]c3ccccc23)CC1)Nc1ccc(Cl)c(Cl)c1`, the Inhibition came to 100% in assay [1], 31% in assay [2] and 89% in assay [3].
Turning to `COc1ccc(-n2ccnc2SCC(=O)Nc2cc(Cl)ccc2OC)c(OC)c1`, the values for the Inhibition in assay [1], in assay [2] and in assay [3] were 96%, 92% and 0%, respectively.
Consider `CN(CCN)Cc1cccc(-c2cccc(-c3nc4cc(F)ccc4[nH]3)c2)c1.O=C(O)C(F)(F)F`, for which the values for the Inhibition in assay [1], in assay [2] and in assay [3] were 95%, 19% and 20%, respectively.
On the same counts, the results for `O=C(O)CCSSc1cccc[n+]1[O-]` are 95%, 0% and 100%.
